Assay outcomes deposited in PubChem BioAssay by several laboratories.
Shown are actives, neighbours in structure and some others; about 3.3% of the full set was active somewhere.
MITF TRPM1 HTS = activators of MITF-driven TRPM1 promoter reporter, primary screen, cell-based, SK-MEL-5, luciferase, single point; SK-MEL-5 TRPM1-promoter luciferase, 24 h; % of positive control, neutral wells = 0; activation, % at 12.5 µM; actives 0.75% (n = 300,000); AID 588334, 2011;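 active = mean activation of at least 80% with every replicate also reaching 80%; inconclusive = mean reaches 80% but some replicate falls short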
FXN GAA850 act = FXN promoter activators, primary screen, cell-based, luciferase luminescence, HEK293 lucGAA850. activation, % at 6 µM. HEK293 lucGAA850 FXN promoter luciferase reporter, 24 h; percent of 10 µM SAHA response. AID 540364, 2011. actives 0.56% (n = 360,000);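 active = activation above the average of all compounds screened plus 3 SD, cutoff fixed separately per campaign, cut at about 7.5% in these data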
Wnt bcat act = Wnt/beta-catenin pathway activators, primary screen, cell-based, plate reader, single point | actives 1.2% (n = 300,000) | AID 743398, 2014 | Wnt/beta-catenin reporter cell assay, activator | activation, % at 9.35 µM; in the data active = activation above about 30%, passing the limit was not always enough; inconclusive = no clear call, values can overlap the other calls
esBAF inh = Bmi1 luciferase reporter increase in mESCs, primary screen, esBAF inhibitor project, mouse ES cells, Bmi1 luciferase knock-in, single point | actives 2% (n = 350,000) | 24 h; 100% = twice the neutral-well signal | reporter increase, % at 12.5 µM | AID 602393, 2012; in the data active = activation above about 40%; inconclusive = no clear call, values can overlap the other calls;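 also: a rise in the Bmi1 reporter signal indicates esBAF inhibition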
C2C12 statin = suppressors of statin myotoxicity in C2C12 myotubes, primary screen, cell-based, single point, plate reader; C2C12 myotubes + simvastatin, ATP luminescence, 48 h; scaled: DMSO 0, geranylgeraniol control 100; actives 0.78% (n = 330,000); rescue of ATP level, % at 7.49 µM;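 active = mean ATP rescue above about 67%, or every replicate alone reaching that limit, limit read from the data, passing the limit was not always enough; inconclusive = no clear call, values can overlap the other calls; inactive = mean under the limit and some replicate under it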;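 also: myotubes were challenged with 10 µM simvastatin during compound exposure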
Each line names hits and unclear results; the compound was inactive in the other large screens.

NC(=O)c1ccccc1OCc1nc2ccccc2s1	Wnt bcat act 42
CO[C@H]1CN(C)C(=O)c2ccc(NC(=O)NC(C)C)cc2OC[C@@H](C)N(C(=O)NC(C)C)C[C@H]1C	none (no result: MITF TRPM1 HTS, FXN GAA850 act, Wnt bcat act)
COc1ccc(S(=O)(=O)N(C)C[C@H]2Oc3ccc(NC(=O)C4CC4)cc3CC(=O)N([C@H](C)CO)C[C@H]2C)cc1	none (no result: MITF TRPM1 HTS, FXN GAA850 act, Wnt bcat act)
c1ccc(-c2ccc3cnccc3n2)cc1	esBAF inh 51.9 (no result: MITF TRPM1 HTS, FXN GAA850 act)
COc1ccc(/C=C/C2=Nc3ccccc3NC(C)(C)C2)cc1OC	MITF TRPM1 HTS inconclusive, Wnt bcat act 40, esBAF inh 44
COc1ccc(-c2cn(CC[C@H]3CC[C@@H](NS(=O)(=O)c4ccccc4C)[C@H](CO)O3)nn2)cc1	none (no result: MITF TRPM1 HTS, FXN GAA850 act, Wnt bcat act)
COc1ccc2nc(/N=C(\N)NC(=O)C(C)(C)C)nc(C)c2c1	esBAF inh 47.7 (no result: Wnt bcat act)
Cc1sc2ncnc(Nc3ccc(O)cc3)c2c1C	Wnt bcat act 37.9
CC(C)CC(c1nnnn1C1CCCC1)N1CCN(c2ccccc2F)CC1 (configuration not stated)	C2C12 statin 117
Cc1ccc(N(CN2CCCC2=O)C(=O)c2ccc(C)c(C)c2)cc1	C2C12 statin 113
CCCCn1c(SCC(=O)N2CCCC2)nnc1-c1ccccc1	none (no result: MITF TRPM1 HTS)
CNC(=O)C[C@H]1CC[C@H]2[C@@H](COc3ccc(NC(=O)c4cccs4)cc3C(=O)N2C)O1	none (no result: MITF TRPM1 HTS, FXN GAA850 act, Wnt bcat act)
CO[C@H]1CN(C)C(=O)c2cc(NC(=O)C3CC3)ccc2OC[C@H](C)N(C(=O)c2ccccn2)C[C@@H]1C	none (no result: MITF TRPM1 HTS, FXN GAA850 act, Wnt bcat act)
COc1ccc(NC(=O)Cc2ccccc2)cc1	Wnt bcat act 36, esBAF inh 57
CCn1nnnc1SCC(=O)Nc1ccc2c(c1)OCCO2	Wnt bcat act 43 (no result: esBAF inh, C2C12 statin)
COc1cccc(CN(C(=O)c2cc3ccccc3oc2=O)C2CC2)c1	Wnt bcat act inconclusive, esBAF inh 57 (no result: MITF TRPM1 HTS)
N#C/C(=C1/CCCCCN1)c1nc2ccccc2s1	esBAF inh 57 (no result: Wnt bcat act)
Cc1cc2c(c(=O)n1CCN(C)C)C(c1ccccc1Br)C(C#N)=C(N)O2 (configuration not stated)	C2C12 statin 90 (no result: Wnt bcat act)
CCOc1ccc(C2C=C(c3ccccc3)Nc3nnnn32)cc1 (configuration not stated)	Wnt bcat act 43.3, esBAF inh 51.3 (no result: MITF TRPM1 HTS)
O=c1/c(=C\c2ccc(F)cc2)sc2n1CCCN=2	Wnt bcat act 53 (no result: esBAF inh, C2C12 statin)
CCC(=O)N(C)C[C@H]1Oc2cc(C#CCN(C)C)ccc2S(=O)(=O)N([C@@H](C)CO)C[C@H]1C	none (no result: MITF TRPM1 HTS, FXN GAA850 act, Wnt bcat act)
COCC(=O)N[C@@H]1CC[C@H](CC(=O)N2CCCCC2)O[C@@H]1CO	none (no result: MITF TRPM1 HTS, FXN GAA850 act, Wnt bcat act)
O=C(NCc1ccccc1)c1noc2c1CCCCC2	MITF TRPM1 HTS 101.2 (no result: Wnt bcat act)
Cc1cccc(NC(=O)Nc2ccc3c(c2)N(C)C(=O)CS3)n1	MITF TRPM1 HTS 91, esBAF inh 49
Cn1c(NC(=O)c2ccccc2F)c(-c2cccs2)c(=O)c2ccccc21	Wnt bcat act 33.2 (no result: esBAF inh, C2C12 statin)
Cc1ccnc(SCC(=O)N2CCc3ccccc32)n1	MITF TRPM1 HTS 86.0, esBAF inh 55.8
COc1ccc(NC(=O)N(C)C[C@@H]2OCCCC[C@H](C)Oc3ccc(NC(=O)C4CCCCC4)cc3C(=O)N([C@H](C)CO)C[C@H]2C)cc1	none (no result: MITF TRPM1 HTS, FXN GAA850 act, Wnt bcat act, C2C12 statin)
Cc1ccc(NC(=O)c2cc3ccccc3o2)nc1	Wnt bcat act 65 (no result: esBAF inh, C2C12 statin)
C[C@@H]1CCCCO[C@@H](CN(C)C(=O)Nc2cccc3ccccc23)[C@H](C)CN([C@H](C)CO)C(=O)c2cc(NS(=O)(=O)c3ccc(Cl)cc3)ccc2O1	C2C12 statin 86.7 (no result: MITF TRPM1 HTS, FXN GAA850 act, Wnt bcat act)
Clc1ccc(-n2nnc(-c3nccs3)n2)cc1Cl	Wnt bcat act inconclusive
CC(=O)N(C)C[C@@H]1Oc2cc(C3=CCCC3)ccc2S(=O)(=O)N([C@@H](C)CO)C[C@@H]1C	none (no result: MITF TRPM1 HTS, FXN GAA850 act, Wnt bcat act)
